About 79,000 compounds went through this panel and 15% of them were active in at least one assay; those are over-represented in the sample as a whole. Calls of active or inactive are those of the source. Rule as the data show it: active = growth inhibition above about 70%; inactive = the rest.
How the values were obtained:
[1] = NCI Yeast Anticancer Drug Screen. Data for the rad50 strain (AID 155);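 also: 0% = growth of vehicle-only cultures of the same strain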; details: S. cerevisiae rad50 strain growth inhibition, stronger effect = higher value
Summary of the method: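 Compounds were tested on a yeast strain with an engineered DNA damage repair alteration; the reported value is growth inhibition normalised to vehicle treatment.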

[2] = NCI Yeast Anticancer Drug Screen. Data for the mec2-1 strain (AID 157); details: S. cerevisiae mec2-1 strain, stronger effect = higher value
Summary of the method: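 Test agents were screened against the mec2-1 yeast strain, with defined DNA repair or cell cycle alteration. Growth was scored as inhibition against vehicle-only controls.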

[3] = NCI Yeast Anticancer Drug Screen. Data for the sgs1 mgt1 strain (AID 161);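 also: 0% = growth of cultures given vehicle only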; details: S. cerevisiae sgs1 mgt1 strain, stronger effect = higher value
Summary of the method: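 Inhibition of yeast growth, normalised to vehicle-treated controls, is reported for a strain bearing genetic alterations in DNA damage repair.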

[4] = NCI Yeast Anticancer Drug Screen. Data for the cln2 rad14 strain (AID 165);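 also: 0% = growth equal to vehicle treated cultures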; details: S. cerevisiae cln2 rad14 strain, stronger effect = higher value
Summary of the method: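 Growth of compound-exposed yeast (cln2 rad14 genotype) measured and expressed as inhibition relative to vehicle.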

[5] = NCI Yeast Anticancer Drug Screen. Data for the bub3 strain (AID 167); details: S. cerevisiae bub3 mutant strain, stronger effect = higher value
Summary of the method: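 Growth of a checkpoint-deficient yeast mutant is measured after compound exposure. Values represent inhibition relative to vehicle.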

[6] = NCI Yeast Anticancer Drug Screen. Data for the mlh1 rad18 strain (AID 175); details: S. cerevisiae mlh1 rad18 strain growth inhibition, stronger effect = higher value
Summary of the method: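 In this whole-cell yeast screen, a strain with altered DNA damage repair is challenged with compound, and its growth is measured against matched vehicle-treated controls.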

[7] = at 5.0 µM (retest, dose inferred, filed as 0.5)
[8] = at 50.0 µM (retest, dose inferred, filed as 5.0)

Measured: growth inhibition

Cc1ccc(C(=O)OCCN2CCOCC2)c([N+](=O)[O-])c1OCc1ccccc1
active: [1]; at 50.0 µM 73.2% | [3]; [8] 81% | [3]; at 50.0 µM 84.7% | [6]; at 50.0 µM 78.3%
inactive: [1]; [7] 14% | [1]; [8] 61% | [2]; [7] 18% | [2]; [8] 46% | [2]; at 50.0 µM 63.4% | [3]; [7] 13% | [4]; [7] 11% | [4]; [8] 28% | [4]; at 50.0 µM 6.7% | [5]; [7] 11% | [5]; [8] 65% | [5]; at 50.0 µM 68.5% | [6]; [7] 10% | [6]; [8] 58%

CC(=O)Oc1c(Br)ccc2cc(C(Br)Br)c(C(=O)c3ccccc3)nc12
active: [1]; at 50.0 µM 83.6% | [2]; at 50.0 µM 87.5% | [3]; at 50.0 µM 87.5% | [4]; at 50.0 µM 82.9% | [5]; at 50.0 µM 83.9% | [6]; at 50.0 µM 81.4%
inactive: [1]; [7] 55% | [1]; [8] 55% | [2]; [7] 38% | [2]; [8] 38% | [3]; [7] 51% | [3]; [8] 51% | [4]; [7] 30% | [4]; [8] 30% | [5]; [7] 25% | [5]; [8] 25% | [6]; [7] 53% | [6]; [8] 53%

Brc1ccc2[nH]c3nc4ccc5ccccc5c4nc3c2c1
inactive: [1]; [7] 2% | [1]; [8] 1% | [1]; at 50.0 µM -2.35% | [2]; [7] 3% | [2]; [8] 1% | [2]; at 50.0 µM 20.8% | [3]; [7] 0% | [3]; [8] 0% | [3]; at 50.0 µM 7.15% | [4]; [7] 6% | [4]; [8] -1% | [5]; [7] 6% | [5]; [8] 0% | [5]; at 50.0 µM 12.4% | [6]; [7] 6% | [6]; [8] 2% | [6]; at 50.0 µM -3.25%
active: [4]; at 50.0 µM 71%
